# Assay results: PubChem BioAssay AID1851 (National Center for Advancing Translational Sciences (NCATS), 2009)
# Hit rate of the full screen: of about 16,000 compounds, about 5,100 (32%) were called active. About 25% were inconclusive and are not listed. The call rests on the fitted dose curve; in most records, active means well fitted curve in the direction sought with a large enough effect; inconclusive means small, poorly fitted or top-dose-only effect, or effect the other way; inactive means no such curve, though single readings can be large or run the other way. This is one part of the list.
# Target: Cytochrome P450 3A4 (Homo sapiens) (UniProt P08684)
# Assay: Cytochrome panel assay with activity outcomes
# Settings: recombinant CYP, pro-luciferin dealkylation, luminescence, p450-cyp3a4; series mostly up to 57.1 µM
# On the % scale 0 is the no-effect control and ±100 the full control effect.
# Cytochrome P450 3A4 (Homo sapiens), sequence (P08684 whole entry, looked up): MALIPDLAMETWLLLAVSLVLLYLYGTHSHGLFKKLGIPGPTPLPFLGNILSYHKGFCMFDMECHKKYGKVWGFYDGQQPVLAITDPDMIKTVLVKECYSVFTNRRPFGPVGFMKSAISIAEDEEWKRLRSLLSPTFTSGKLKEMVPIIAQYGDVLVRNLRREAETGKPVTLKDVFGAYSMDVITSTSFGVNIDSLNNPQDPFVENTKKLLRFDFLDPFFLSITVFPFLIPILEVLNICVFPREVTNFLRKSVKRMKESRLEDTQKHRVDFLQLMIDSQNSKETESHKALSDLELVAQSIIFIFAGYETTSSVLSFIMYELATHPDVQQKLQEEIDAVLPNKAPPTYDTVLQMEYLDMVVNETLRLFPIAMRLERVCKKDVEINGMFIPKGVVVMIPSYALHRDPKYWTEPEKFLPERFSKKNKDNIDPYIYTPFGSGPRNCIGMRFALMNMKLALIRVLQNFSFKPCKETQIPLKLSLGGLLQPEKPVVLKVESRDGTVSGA
SMILES,"activity, negative = inhibition",AC50
O=S(=O)(C=C(c1ccccc1)c1ccccc1)c1ccccc1,–,inactive
Cn1c(O)c(C(C#N)=C2N=c3ccccc3=N2)c2ccccc21,–,3.55 µM (active)
CCCCCCCCCCCCC(=O)N1CCCC[C@H]1CNC(=O)[C@@H](N)CCCCN,–,inactive
O=C(Cc1ccccc1)N/N=C/c1ccccc1OCc1ccc(Cl)cc1,–,15.8 µM (active)
O=C(CN(Cc1ccccc1Cl)C(=O)c1ccc(CN2CCOCC2)o1)NCC1CCCO1 (stereo not drawn),–,12.6 µM (active)
Cc1ccc(-c2cc(C(=O)NN=C3CCCC3)c3ccccc3n2)cc1,–,7.94 µM (active)
[N-]=[N+]=Nc1ccc(C(=O)CSC[C@@H](NC(=O)CC[C@@H](N)C(=O)O)C(=O)NCC(=O)O)cc1,–,inactive
O=C(O)CCCC[C@H]1CCSS1,–,inactive
O=C(O)c1ccccc1N/N=C\c1ccnc2ccccc12,-0.0882% [at 2.29 µM] (inactive),–
Cc1cccc(NC(=O)C2(c3ccc([N+](=O)[O-])cc3)CCCC2)c1,-2.71% [at 2.29 µM] (inactive),–
Cn1ncc(C#N)c1/N=C/N1CCCCCC1,–,inactive
COc1ccc(NC(=O)c2ccc(C(=O)c3cc(OC)ccc3OC)cc2)cc1,–,inactive
Cc1ccccc1-c1ccc2ncnc(-n3ccnc3)c2c1,–,0.501 µM (active)
O=C(NC1CCCC1)c1cccnc1N1CCCCCC1,–,14.1 µM (active)
CSc1nsc(SC)c1NC(=O)OCc1ccccc1,–,22.4 µM (active)
Cc1ccccc1-c1cncnc1NCc1cccnc1,–,0.631 µM (active)
CN1CCN2c3ncccc3Cc3ccccc3C2C1 (stereo not drawn),–,inactive
COc1cccc(CN2C(=O)N(C(C)C)C(N(O)C(=O)NC(C)C)C2(C)C)c1OC (stereo not drawn),-12.5% [at 2.29 µM] (inactive),–
Cc1ccc(S(=O)(=O)/C(C#N)=C/c2c(N3CC(C)OC(C)C3)nc3ccccn3c2=O)cc1 (stereo not drawn),–,1.41 µM (active)
Cn1c(=O)c2[nH]c(/N=N\N3CCN(CCO)CC3)nc2n(C)c1=O,-17% [at 11.4 µM] (inactive),–

SMILES,"activity, negative = inhibition",AC50
C[C@H](N)C(=O)O,–,inactive
CCCS(=O)(=O)N1CCCC(C(=O)NCc2cccnc2)C1 (stereo not drawn),-7.24% [at 2.29 µM] (inactive),–
CCOC(=O)[C@H](N)/C=C(\C)CP(=O)(O)O,–,inactive
O=c1cc(CF)[nH]c(=S)[nH]1,-8.49% [at 11.4 µM] (inactive),–
NC(=S)N/N=C/c1ccccc1OCc1cccc(Cl)c1,-18.2% [at 2.29 µM] (inactive),–
COc1cccc(Cn2c(NCc3cccnc3)nc3c2c(=O)n(C)c(=O)n3C)c1,–,3.16 µM (active)
CC(C)OC(=O)c1cc2ccccc2oc1=O,–,inactive
Cn1c(=O)n(-c2ccc(Cl)cc2)c(=O)c2c3c(sc21)COC(C)(C)C3,–,inactive
COc1ccc2[nH]c(-c3ccccc3)c(CCNC(C)=O)c2c1,–,12.6 µM (active)
Cn1c(=O)c2[nH]c(-c3ccccc3)nc2n(C)c1=O,–,inactive
O=C(O)/C(=C\c1ccccc1)c1ccccc1,-6.04% [at 11.4 µM] (inactive),–
Cc1cccc(C(=O)NCN2CCN(c3ccccc3C#N)CC2)c1,–,inactive
Cc1ccc(CNC(=O)Cc2csc(Nc3nc(=S)[nH]c4ccccc34)n2)cc1,–,1 µM (active)
CCCc1cc(=O)oc2cc(OCc3nn[nH]n3)ccc12,-17.2% [at 2.29 µM] (inactive),–
Cc1ccc(-c2ncccc2OC(=O)C23CC4CC(CC(C4)C2)C3)cc1,-12.5% [at 2.29 µM] (inactive),–
O=C(O)C1C2C=CC3(CN(Cc4ccccn4)C(=O)C13)O2 (stereo not drawn),–,inactive
CC(C)c1nnc(NC(=O)c2sc3ccccc3c2Cl)s1,–,inactive
CC(C)C(=O)Nc1ccc(NC(=O)c2cccnc2)cn1,–,inactive
Cc1noc(C)c1-c1nc(Nc2ccccc2)c2ccccc2n1,–,6.31 µM (active)
COc1cc([N+](=O)[O-])ccc1NC(=O)CCCOc1cccc(C)c1,–,5.01 µM (active)

SMILES,"activity, negative = inhibition",AC50
Cc1ccc(NC(=O)/C(=C\c2cccc([N+](=O)[O-])c2)NC(=O)c2cccs2)cc1,–,0.398 µM (active)
[Cu].[O-]/N=C1/C(=[OH+])Nc2ccccc21.[O-]Nc1c(O)[nH]c2ccccc12,1.34% [at 11.4 µM] (inactive),–
Nc1cc2c(nc3c4ccccc4c(N)cc3[n+]2-c2cccc3ccccc23)c2ccccc12 (tested in a mixture with another compound),-29.5% [at 11.4 µM] (inactive),–
O=C(O)C[C@@H](C(=O)O)C1c2ccccc2-c2ccccc21,-5.49% [at 11.4 µM] (inactive),–
O=C(Nc1nc2ccccc2n1Cc1ccccc1)c1ccc(COc2ccccc2[N+](=O)[O-])o1,–,4.47 µM (active)
COc1ccc(CONS(=O)(=O)c2ccc(NC(C)=O)cc2)cc1Cl,–,3.16 µM (active)
CN(C)CC[C@H](c1ccc(Cl)cc1)c1ccccn1,–,inactive
CCOC(=O)CSc1nnc(Cc2ccccc2)n1-c1cccc(Cl)c1,–,2 µM (active)
O=C(O)[C@H]([C@H]1NCCS1)N1Cc2ccccc2C1,-4.44% [at 11.4 µM] (inactive),–
Nc1nc(SCC(=O)Nc2ccccc2Sc2ccc(Cl)cc2)n[nH]1,–,0.708 µM (active)
CC(C)Oc1ccc2ccccc2c1C=O,6.45% [at 2.29 µM] (inactive),–
C/C(=N/NC(=O)c1ccc(NC(=O)c2ccc(F)cc2)cc1)c1ccccc1,15.1% [at 0.457 µM] (inactive),–
Cc1cc(C2C(C#N)=C(N)OC3=C2C(=O)CC(C)(C)C3)c(C)s1 (stereo not drawn),–,3.55 µM (active)
Cc1ccc(CNC(=O)Cn2c(=O)oc3ccccc32)o1,1.22% [at 11.4 µM] (inactive),–
CCC(C)(C)N=C(NC#N)Nc1cccnc1,–,5.01 µM (active)
C=CCOc1c(Br)cc(CNc2ccc(NC(=O)C(C)C)c(OC)c2)cc1OC,–,3.55 µM (active)
Nc1ccn([C@H]2O[C@H](CO)[C@@H]3[O][Sn]([c]4ccccc4)([c]4ccccc4)[O][C@H]32)c(=O)n1,25.9% [at 11.4 µM] (inactive),–
Cc1nc2cnc(N3CCNCC3)nc2n(Cc2cccs2)c1=O,–,3.16 µM (active)
